Inconclusive results are not listed. Activity calls are given as the source filed them. Calls follow the shape of the dose curve; as a rule, active = well fitted cell-killing curve with a large enough effect; inconclusive = small, poorly fitted or top-dose-only effect; inactive = no such curve, though single readings can be large or run the other way.
Potency is read from the fitted curve at half-maximal effect.

A short description of this assay: qHTS of pediatric cancer cell lines to identify multiple opportunities for drug repurposing: Primary screen for A673 cells (AID 1347092). Also: nearly all actives have a fitted effect of over 45% in size. To be noted: A673 Ewing sarcoma viability, CellTiter-Glo ATP luminescence, 48 h; series mostly up to 46 µM. An excerpt:
Drug repurposing or repositioning has been offered as a strategy for drug development in oncology programs. This approach has special potential for childhood cancers and other rare or orphan diseases, where the expected return on new drug development has been a disincentive to pharmaceuticals. […] In this project we exploit the poly-pharmacology of drugs to discover new indications via phenotypic screening of a panel of 19 well-characterized cell lines derived from solid tumors seen in children and adolescents. The goal is to identify approved drugs with previously unrecognized anticancer properties that has the potential to reveal new mechanisms and biological processes involved in carcinogenesis or drug resistance. We employed a titration-based paradigm (quantitative high-throughput screening or qHTS), where all compounds were tested at multiple concentrations for their effect on cell viability. Concentration-response curves (CRCs) were derived directly from the primary screen, and both potency and efficacy values were used to identify compounds with robust bioactivity profiles. We screened the NIH Chemical Genomics Center (NCGC) Pharmaceutical Collection (NPC) and Mechanism Interrogation Plate (MIPE) small molecule collections of approved and investigational compounds against these cell lines; and measured metabolically active cells after 48 hours of compound treatment as a proxy for cell viability. […] Assay Submitter: Nathalia J. Martinez, National Center for Advancing Translational Sciences, National Institutes of Health, Rockville, MD, USA; email: natalia.martinez@nih.gov. Shen, M et al. Quantitative high-throughput phenotypic screening of pediatric cancer cell lines identifies multiple opportunities for drug repurposing. Oncotarget 2017 Dec 19;9(4):4758-4772. PMID 29435139.
The cells were obtained from University of North Carolina (UNC), Pediatric Preclinical Testing Program (PPT), and Coriell Institute (CI). qHTS cell viability assay: Cells were assayed in growth media at a density of 500-1,000 cells/well. Five microliters of cells were dispensed into 1,536-well, white, solid-bottom, TC-treated plates (Greiner Bio One) using a multidrop dispenser and incubated at 37 degrees C, 5% CO2, under a humidified atmosphere for 5 hours. Twenty-three nanoliters of compounds and controls (neutral control DMSO or positive control bortezomib at final concentration of 2.3 uM) were subsequently transferred by Kalypsys pintool. For primary screens, the MIPE collection was tested at 11-point dilutions (final concentrations range from 0.78 nM to 46 µM) and the NPC collection at 8-point dilutions (final concentrations range from 0.59 nM to 46 µM). Compounds tested in follow-up screens were assayed at 11-point dilutions. Cells were incubated for 48 hours, followed by addition of 3 uL of CellTiter-Glo (Promega). After a 15min incubation at room temperature, samples were analyzed for luminescence intensity using a ViewLux High-throughput CCD imager equipped with clear filters.
In general terms: In qHTS, concentration-response curves come from the screen itself.
With `COc1ccc(-n2nc(C(N)=O)c3c2C(=O)N(c2ccc(N4CCCCC4=O)cc2)CC3)cc1`, the Potency was 9.35 µM (active). Take `CC(C)c1nn(-c2c(Cl)cccc2Cl)c2nc(Cc3ccc(OCCO)cc3)[nH]c(=O)c12`: the Potency was 0.0372 µM (active). Consider `Clc1ccc2ncc(-c3cccc(NC4CNC4)n3)n2c1`, for which the Potency is 4.69 µM (active).

Turning to `Cc1c(NC(=O)OC[C@@H]2COCCN2)cn2ncnc(Nc3ccc4c(cnn4Cc4cccc(F)c4)c3)c12`, the Potency is 0.0469 µM (active). With `C[C@@H]1CN(CC(=O)Nc2ccc3c(c2)Cc2cccc(-c4cc(=O)cc(N5CCOCC5)o4)c2S3)C[C@H](C)O1`, the Potency is 14.8 µM (active). In the case of `O=c1c2ccccc2nc2n1CCc1c-2[nH]c2ccccc12`, the Potency result is “inactive”. `CN(C)c1nc(Cc2ccc(NC(=O)c3ccc4ccccc4c3)cc2)nc(Cl)c1CC(=O)O`: the Potency result is “inactive”.

Regarding `CC(C)CC(=O)Nc1n[nH]c2c1CN(C(=O)C1CCN(C)CC1)C2(C)C`, the Potency was 0.187 µM (active).

As for `CC[C@@H]1C(=O)N(C)c2cnc(Nc3ccc(C(=O)NC4CCC(N5CCN(CC6CC6)CC5)CC4)cc3OC)nc2N1C(C)C` (stereo not given in full), the Potency was 0.0935 µM (active). `CN(C)CCCN=c1c2ccccc2n(C)c2[nH]c(=O)n(C)c(=O)c12`: the Potency is 2.96 µM (active). In the case of `Nc1nc(Nc2ccc(S(N)(=O)=O)cc2)nn1C(=O)c1c(F)cccc1F`, the Potency is 2.96 µM (active). Regarding `CCCCN1CCC(CNC(=O)c2c3n(c4ccccc24)CCCO3)CC1`, the Potency is 1.48 µM (active). For `CC(=O)c1c(C)c2cnc(Nc3ccc(N4CCNCC4)cn3)nc2n(C2CCCC2)c1=O` the value was 14.8 µM (active); for `COc1c(OCCCN2CCOCC2)ccc2c3n(c(=NC(=O)c4cnc(N)nc4)nc12)CCN3`, 0.162 µM (active). On to `C[C@@H](Oc1cc(-n2cnc3ccc(CN4CCN(C)CC4)cc32)sc1C(N)=O)c1ccccc1C(F)(F)F`, for which the Potency was 0.0743 µM (active). As to `O=C(O)CO.[NH2-].[NH2-].[Pt+2]`, the Potency result was “inactive”.

Regarding `CC(=O)SC[C@@H](C)C(=O)N1CCC[C@H]1C(=O)N[C@@H](Cc1ccccc1)C(=O)O`, the Potency result was “inactive”. As to `CCOc1ccccc1OCCNC(C)Cc1ccc(OC)c(S(N)(=O)=O)c1` (stereo not given), the Potency result was “inactive”. Turning to `COCCn1c2c([n+](Cc3cnccn3)c1C)C(=O)c1ccccc1C2=O`, the Potency is 0.0059 µM (active). Consider `NC(=O)Nc1cc(-c2cccc(F)c2)sc1C(=O)N[C@H]1CCCNC1`, for which the Potency was 0.187 µM (active). Regarding `COc1cccc(-c2ccc(NC(=O)C3=C(C(=O)O)CCC3)c(F)c2)c1`, the Potency was 5.9 µM (active). For `COc1cc(C(=O)NS(=O)(=O)c2ccccc2C)ccc1Cc1cn(C)c2ccc(NC(=O)OC3CCCC3)cc12`, the Potency was 14.8 µM (active). As for `Cc1nc2ccc(CN(C)c3ccc(C(=O)N[C@@H](CCC(=O)O)C(=O)O)s3)cc2c(=O)[nH]1`, the Potency is 0.059 µM (active).

In the case of `CC1(C)CC(=O)c2c(C(F)(F)F)nn(-c3ccc(C(N)=O)c(NC4CCC(OC(=O)CN)CC4)c3)c2C1` (stereo not given), the Potency was 0.235 µM (active). Turning to `c1ccc2c(CCNc3ccc(Nc4ccncc4)cc3)c[nH]c2c1`, the Potency is 18.7 µM (active). For the compound `Cc1cc(Nc2cc(N3CCN(C)CC3)nc(C=Cc3ccccc3)n2)n[nH]1`, the Potency was 10.8 µM (active). Turning to `c1cc(-c2cnn3cc(-c4ccc(OCCN5CCCCC5)cc4)cnc23)ccn1`, the Potency is 4.69 µM (active). Turning to `Cc1nc(N)ncc1-c1nc(N2CCOCC2)c2sc(C(C)(C)O)cc2n1`, the Potency is 1.18 µM (active). Turning to `COC(=O)Nc1ccc(-c2nc(N3CCOCC3)c3cnn(C4CCN(Cc5cccnc5)CC4)c3n2)cc1`, the Potency was 4.69 µM (active). Turning to `CC1=C(CO)C(=O)O[C@@H]([C@@H](C)[C@H]2CC[C@H]3[C@@H]4C[C@H]5O[C@]56[C@@H](O)C=CC(=O)[C@]6(C)[C@@H]4CC[C@]23C)C1`, the Potency is 0.372 µM (active).

As for `CC(C)(O)CCc1ccc(OCc2cc(-c3cccc(OC(F)F)c3)c3ncccc3c2)cc1`, the Potency result was “inactive”. `CN1CC[C@@H](c2c(O)cc(O)c3c(=O)cc(-c4ccccc4Cl)oc23)[C@@H](O)C1`: the Potency was 0.0935 µM (active). As to `CCN(CC)CCNC(=O)c1ccc2nc(-c3ccccc3)c(-c3ccc(CN4CCC(n5c(=O)[nH]c6ccccc65)CC4)cc3)nc2c1`, the Potency was 1.18 µM (active). In the case of `Cc1cc(Nc2cc(NC(=O)c3c(Cl)cccc3Cl)ccn2)nc(N)n1` it was 1.18 µM (active); in that of `C=C1C(=CC=C2CCC[C@]3(C)[C@@H]([C@H](C)C=C[C@H](C)C(C)C)CC[C@@H]23)C[C@@H](O)C[C@@H]1O`, 0.469 µM (active); in that of `CN(C)CC=CC(=O)Nc1cc2c(Nc3ccc(F)c(Cl)c3)ncnc2cc1O[C@H]1CCOC1`, 3.72 µM (active). Take `C=C1C(=CC=C2CCCC3(C)[C@@H]([C@H](C)C=CC=CC(O)(CC)CC)CC[C@@H]23)C[C@@H](O)C[C@@H]1O` (stereo not given in full): the Potency is 18.7 µM (active). Turning to `CN1CCN(c2ccc3nc(-c4c(N)c5c(F)cccc5[nH]c4=O)[nH]c3c2)CC1`, the Potency is 14.8 µM (active). `CC=C1NC(=O)[C@H]2CSSCCC=C[C@H](CC(=O)N[C@H](C(C)C)C(=O)N2)OC(=O)[C@H](C(C)C)NC1=O`: the Potency was 0.0118 µM (active). For `Cc1nc(Nc2n[nH]c3c2CN(C(=O)N[C@H](CN(C)C)c2ccccc2)C3(C)C)c2sccc2n1` the value was 0.0148 µM (active).

For the origin of these results see PubChem BioAssay (NCATS).
